# Screens deposited in PubChem BioAssay by National Center for Advancing Translational Sciences (NCATS).
# MCF10A rerep: inducers of DNA re-replication in MCF 10A breast cells | MCF 10A DNA re-replication, Hoechst nuclear intensity, 48 h | 2.9% of 350,000 active | Potency, µM (top dose mostly 46.1 µM), inactives show at the highest dose activity, positive = re-replication, hits mostly activators | AID 624296; further: potency means the concentration at half of the fitted maximal effect; % of control where 0% means no effect; nearly all actives have a fitted effect of over 50% in size
# IL1B secr inh: blocks inflammasome-driven IL-1 beta release. THP-1 LPS/ATP IL-1B secretion, AlphaLISA, 16 h; hits give low values. activity change, % at 57.5 µM. 4.7% of 360,000 active; in the data active means activity change below about -50%; inconclusive means mostly about -30% to -49%; further: on the % scale 0 is the no-effect control and ±100 the full control effect
#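 THP-1 cells pretreated 1 hr with compounds (up to 57.5 uM final), then stimulated with LPS (250 ng/mL final) plus ATP (1.25 mM final); secreted IL-1B measured by AlphaLISA after 16 hr, decreased signal indicating inhibition.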
# RORg inh: blocks mouse ROR gamma transcriptional activity | AID 2551 | Potency, µM (highest dose often 53.6 µM), inactives show at the top dose activity change, negative = inhibition, usual class: inhibitors | Drosophila S2 Gal4-RORgamma UAS-luciferase reporter, 20 h | 5.4% of 310,000 active | P51450; further: potency means the concentration at half of the fitted maximal effect; on the % scale 0 is the no-effect control and ±100 the full control effect; nearly all actives have a fitted effect of over 60% in size
# Target sequence (P51450 whole entry, looked up, the tested form may be a part): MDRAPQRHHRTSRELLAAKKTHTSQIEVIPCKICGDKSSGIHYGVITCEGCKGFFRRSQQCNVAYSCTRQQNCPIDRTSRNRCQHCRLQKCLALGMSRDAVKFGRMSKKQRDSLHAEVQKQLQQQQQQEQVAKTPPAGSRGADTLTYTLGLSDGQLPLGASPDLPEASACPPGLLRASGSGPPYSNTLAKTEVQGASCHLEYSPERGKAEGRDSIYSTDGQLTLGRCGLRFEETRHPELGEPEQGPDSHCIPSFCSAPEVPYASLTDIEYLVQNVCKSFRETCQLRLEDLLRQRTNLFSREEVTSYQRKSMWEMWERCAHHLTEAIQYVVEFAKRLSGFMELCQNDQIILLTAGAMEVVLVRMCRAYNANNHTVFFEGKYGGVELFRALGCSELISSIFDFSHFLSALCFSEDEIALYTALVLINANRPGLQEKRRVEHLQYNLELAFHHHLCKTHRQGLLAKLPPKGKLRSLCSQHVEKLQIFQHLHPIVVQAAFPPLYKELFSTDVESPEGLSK
#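 ROR gamma transcriptional activity was tracked as Gal4-UAS luciferase output in stably transfected Drosophila Schneider cells, with compound added 1 hr before 700 uM copper sulfate induction and a 20 hr ambient-temperature incubation.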
# SW480 rerep: induces DNA re-replication in SW480 colon adenocarcinoma cells; SW480 DNA re-replication, Hoechst DNA content imaging, 48 h; Potency, µM (top dose mostly 46.1 µM), for inactives: top-dose re-replication activation, hits mostly activators; 1.8% of 340,000 active; further: potency means the concentration at half of the fitted maximal effect; % of control where 0% means no effect; nearly all actives have a fitted effect of over 55% in size
#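 Image-based DNA-content assay: after two days of treatment, nuclei were labelled with the DNA dye Hoechst and imaged, and hits were compounds raising the count of nuclei showing high fluorescence intensity.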
# VP16 counter: Gal4-VP16 reporter inhibition counter-screen. AID 2546. Drosophila S2 Gal4-VP16 UAS-luciferase, luminescence, 20 h. 3.5% of 310,000 active. Potency, µM (series often up to 53.6 µM), inactives show at the top dose activity, negative = inhibition, hits mostly inhibitors;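 further: Gal4-VP16 expression switched on by copper sulfate through the metallothionein promoter; potency means the concentration at half of the fitted maximal effect; on the % scale 0 is the no-effect control and ±100 the full control effect; nearly all actives have a fitted effect of over 50% in size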
# * marks the source's active call; other numbers are inactive results; i = inactive; ? = inconclusive; · = no result given; ! = not confirmed by another sample; [ ] = dose if it differs, or a comment. The list is not random: actives were taken first. Their share in the collection is about 11%. Unless noted, the call rests on the fitted dose curve; in most records, active means well fitted curve in the direction sought with a large enough effect; inconclusive means small, poorly fitted or top-dose-only effect, or another doubt; inactive means no such curve, though single readings can be large; an effect the other way counts as inactive or inconclusive.
SMILES,MCF10A rerep,IL1B secr inh,RORg inh,SW480 rerep,VP16 counter
Cc1ccc(C)c(OCCC(=O)OCC(=O)NC2CCCC2)c1,1%,8,·,-5%,·
Cc1ccccc1OCC(=O)NCCCNC(=O)c1ccco1,0%,-8,-24%,3%,?
CCCNC(=O)c1cc2c(c(-c3cccc(-c4ccccc4F)c3)n1)[C@@H](CCO)N(C(=O)CC1CC1)C2,·,-16,·,·,·
Clc1cc(Cl)c(Cl)cc1Cl,2%,-3,12%,2%,-3%
CC(=O)N1CCN(c2ccc(NC(=O)c3ccc(Br)o3)cc2Cl)CC1,2%,?,16%,16%,12%
Cc1ccc(C2(c3ccccc3)NC(=O)N(CC(=O)NC3(C#N)CCCC3)C2=O)cc1C (stereo not given),3%,-5,·,?,·
S=C(Nc1ccccn1)NC1CCCCC1,1%,·,2µM*,-11%,5µM*
COc1ccc(/C=N/NC(=O)c2ccncc2)cc1COc1ccc(NC(C)=O)cc1,?,-9,8%,?,22%
CS(=O)(=O)N(CC(=O)NCc1ccc(Cl)cc1)C1CCCCC1,-15%,-15,-21%,1%,-9%
O=C(Nc1nc(-c2cc(F)ccc2F)cs1)c1ccccn1,-14%,70,0.1µM*,?,1.3µM*
Cc1nn(Cc2c(F)c(F)c(F)c(F)c2F)c(C)c1NC(=O)c1c(-c2ccccc2)nn(-c2ccccc2)c1C,23µM*,-1,-37%,6%,-27%
CCOC(=O)C1CCCN(S(=O)(=O)c2ccc3c4c(cccc24)C(=O)N3CC)C1 (stereo not given),15%,40,·,7.3µM*,·
OCCN(Cc1cccnc1)Cc1ccccn1,14%,26,·,17%,·
OC(Cc1ccccc1)c1ncc(-c2ccc3ccccc3c2)[nH]1 (stereo not given),·,21,·,·,·
Cc1cccc(N/C(N)=N/c2nc(CSc3ccc(Cl)cc3)cc(=O)[nH]2)c1,3.7µM*,13,-5%,?,5%
CC(=O)Nc1ccc(C=CC=Cc2cccc([N+](=O)[O-])c2)cc1,?,-97*,·,?,·
CC1CN(CCS(=O)(=O)c2cc(Cl)ccc2Cl)CC(C)O1 (stereo not given),2.9µM*,-103*,-38%,?,8%
COc1ccc(-c2csc(N(CCCN(C)C)C(=O)c3ccccc3Cl)n2)cc1,?,-72*,·,?,·
C=CCOC(=O)C1=C(C)NC(=S)NC1/C=C/c1ccccc1 (stereo not given),-5%,-3,2.5µM*,15µM*,6.3µM*
CCOc1ccc(N=Cc2c(C)[nH]n(-c3nc4ccccc4[nH]3)c2=O)cc1,-5%,18,14µM*,1%,?
CN(C)c1ccc(C=C2C(=O)OC(C)(C)OC2=O)cc1,9%,-20,11%,-1%,9%
COc1ccc(NC(=O)CN(C)C(=O)CCNS(=O)(=O)c2ccc(Br)cc2)cc1,-5%,i,17%,-19%,-5%
O=c1c2ccccc2[nH]c(=S)n1Cc1ccccc1Cl,13%,43,3.5µM*,-3%,5µM*
COc1ccc(S(=O)(=O)Nc2c(O)ccc3ccccc23)cc1OC,16µM*,15,·,4%[9.22 µM],·
Cc1ccccc1-c1cc2nc(NCc3ccc(N(C)C)cc3)n(C)c(=O)c2s1,·,-9,·,·,·
SMILES,MCF10A rerep,IL1B secr inh,RORg inh,SW480 rerep,VP16 counter
CCN1CCN(Cc2ccc(NC(=O)c3ccc(C)c(NC(=O)N4CCNC4=O)c3)cc2C(F)(F)F)CC1,11%,-61*!,5%,1%,-4%
CCOC(=O)c1cnc2ccc(C)cc2c1Sc1ccc(F)cc1,?,-12,?,16%,28µM*
O=S1(=O)C[C@H](N2CCN(CCO)CC2)[C@@H](COCc2ccccc2)N1,·,-7,·,·,·
CCc1cc2c(=O)n(CCC(C)C)c(=S)[nH]c2s1,21%,100,0.2µM*,0%,1.4µM*
OC[C@@H]1CN(Cc2ccc(F)cc2)C[C@H](n2cnc3c(N4CCN(c5ccccc5)CC4)ncnc32)O1,·,-1,·,·,·
O=C(c1ccc(N2CCN(C(=O)c3ccc(F)cc3F)CC2)cc1)c1cccc(F)c1,?,-18,31%,-12%,?
CC1CC(C)(C)NC(=S)N1CCCC(=O)NCc1ccccc1 (stereo not given),-2%,-2,?,-10%,13%
CNC(=O)c1ccc(-c2sc3nc(N4CCOCC4)c4c(c3c2N)CC(C)(C)OC4)o1,2.9µM*,129,24%,?,0%
CCOC(=O)CCCCC(=O)c1[nH]c(=O)[nH]c1CSc1nc2ccccc2[nH]1,-11%,-91*,22%,-4%,-7%
C=CCn1c(NC(=O)c2ccc(C)cc2)nc2ccccc21,?,21,0.4µM*,5%,0.79µM*
NS(=O)(=O)c1ccc(NC(=S)NC(=O)C2CCCCC2)cc1,2%,3,0%,2%,6%
CSc1ncnc2c1ncn2CCCN(C)Cc1ccco1,·,7,·,·,·
CCOC(=O)c1c(NC(=S)Nc2ccc(C)cc2)sc2c1CCC2,4%,28,6.3µM*,-5%,?
CC1(C)CC(=O)c2c(O)cc(OCC(=O)Nc3ccc(CCO)cc3)cc2O1,21%,-13,38%,-7%,-6%
CC[C@@H](C)[C@H](NC(=O)OC(C)(C)C)c1nnc(S(=O)(=O)Cc2cc(C)ccc2C)o1,4.1µM*,0,?,13%,?
Cc1ccc(S(=O)(=O)N(C)C)cc1NC(=S)Nc1cccc2ccccc12,-1%,29,?,-1%,?
COc1ccccc1NC(=O)c1ccc(NC(=O)c2ccc(=O)[nH]c2)cc1,?,3,·,?,·
O=C(NNc1nc2cc3c(cc2s1)OCO3)c1cccc(F)c1,7%,10,4.5µM*,?,?
COc1cccc(NC(=O)CSC2=C(C#N)C(c3ccco3)C3=C(CCCC3=O)N2)c1 (stereo not given),25µM*,?,8%,13µM*,-7%
COc1ccc(N(C(=O)c2cc3ccccc3oc2=O)C2C=CS(=O)(=O)C2)cc1 (stereo not given),-1%,?,7%,0%,6%
Cc1ccc(NC(=O)c2cccs2)cc1S(=O)(=O)Nc1cccc(Cl)c1,?,-131*,44%,1%,?
